The results in this text go back to PubChem BioAssay.

Molecules are shown by their SMILES. Where “and” joins values, the source holds several entries; their conditions need not be identical. Equal values may be shown once. Calls of active or inactive are those of the source. Unless noted, how the calls were made is not given here.

Experiment [1] can be described thus: compounds binding Alexa647 anti-His antibody – biochemical, small-molecule microarray, 635 nm fluorescence, artefact control for SMM control protein annotation, primary screen (AID 1128).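 Further: score merges feature fluorescence with signal-to-noise for each printed compound spot.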 The following applies: higher = more signal.
Experiment [2] deals with Human papillomavirus type 1a E7 protein (residues 1-88). Briefly: HPV1a E7 small-molecule binders, primary screen, biochemical, small-molecule microarray, residues 1-88, 635 nm (AID 1129). Particulars: small-molecule microarray binding, fluorescence 635 nm; higher = more signal.
Experiment [3] deals with Focal adhesion kinase 1 (Homo sapiens) (UniProt Q05397). Nature of the experiment: PTK2 protein binding on printed compound slides – biochemical, small-molecule microarray, 635/667 nm fluorescence, BSA, DTT, primary screen (AID 1130).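 Further: composite of spot emission at 667 nm and signal to noise over triplicate slides.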 Particulars: 635 nm fluorescence, higher = more signal.
Chain of Focal adhesion kinase 1 (Homo sapiens) (Q05397 whole entry, looked up): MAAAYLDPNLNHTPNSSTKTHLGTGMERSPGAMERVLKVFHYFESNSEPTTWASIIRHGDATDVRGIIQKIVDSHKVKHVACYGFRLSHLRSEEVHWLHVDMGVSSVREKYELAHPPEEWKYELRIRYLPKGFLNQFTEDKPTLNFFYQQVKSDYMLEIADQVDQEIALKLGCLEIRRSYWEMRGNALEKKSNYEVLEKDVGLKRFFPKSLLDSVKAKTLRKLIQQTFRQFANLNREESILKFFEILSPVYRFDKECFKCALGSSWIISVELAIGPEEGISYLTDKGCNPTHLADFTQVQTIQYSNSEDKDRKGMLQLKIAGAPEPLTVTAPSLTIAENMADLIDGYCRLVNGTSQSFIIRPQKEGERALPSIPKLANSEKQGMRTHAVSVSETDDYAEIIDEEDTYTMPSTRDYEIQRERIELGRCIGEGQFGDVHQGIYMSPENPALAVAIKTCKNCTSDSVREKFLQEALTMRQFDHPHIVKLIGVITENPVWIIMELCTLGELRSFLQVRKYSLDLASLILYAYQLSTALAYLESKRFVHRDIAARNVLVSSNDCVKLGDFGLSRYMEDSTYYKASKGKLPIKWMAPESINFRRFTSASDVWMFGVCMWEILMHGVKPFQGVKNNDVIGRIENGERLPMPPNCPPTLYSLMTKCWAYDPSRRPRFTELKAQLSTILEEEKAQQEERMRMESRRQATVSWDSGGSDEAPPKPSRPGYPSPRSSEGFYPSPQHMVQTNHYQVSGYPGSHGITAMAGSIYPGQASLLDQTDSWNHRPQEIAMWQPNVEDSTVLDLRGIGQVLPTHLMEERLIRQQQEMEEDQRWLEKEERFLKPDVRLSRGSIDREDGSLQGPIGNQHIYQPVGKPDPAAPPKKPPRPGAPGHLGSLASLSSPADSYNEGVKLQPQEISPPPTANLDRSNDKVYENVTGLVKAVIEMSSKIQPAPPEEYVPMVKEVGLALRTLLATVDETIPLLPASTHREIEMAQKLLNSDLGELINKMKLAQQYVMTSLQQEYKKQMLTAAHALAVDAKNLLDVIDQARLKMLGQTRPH
In experiment [4] the test system is Fibrinogen (Alexa647-labelled). Nature of the experiment: Alexa647-fibrinogen binding to printed small molecules – biochemical, small-molecule microarray, 635/667 nm fluorescence, artefact control for SMM control-protein annotation, profiling panel (AID 1131).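 Further: z-score merges 667 nm fluorescence with per-spot signal-to-noise over triplicate slides.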 The following applies: fibrinogen-A647 binding fluorescence, higher = more signal.
Experiment [5] addresses Follistatin (Homo sapiens) (UniProt P19883). Nature of the experiment: FST protein binding to printed compounds – biochemical, small-molecule microarray, 635/667 nm fluorescence, primary screen (AID 1132). Particulars: 635 nm fluorescence, higher = more signal.
Experiment [6] has as its target Fibroblast growth factor 2 (Homo sapiens) (UniProt P09038). Briefly: basic fibroblast growth factor binding to printed compounds – biochemical, small-molecule microarray, 635/667 nm fluorescence, primary screen (AID 1133). Particulars: FGF2, fluorescence 635/667, higher = more signal.
A short description of experiment [7]: JC-1 mitochondrial potential readout, lung cancer cells – cell-based, A549, JC-1 fluorescence, basal, 24 h, 100 nL, profiling panel (AID 1138).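 Further: A549 lung adenocarcinoma cells under basal conditions with no added stimulus; test concentration not given here.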 The following applies: higher = more signal.
For a further experiment, the system named is Lefty1. Briefly: Lefty1 protein binding to printed compounds – biochemical, small-molecule microarray, 635/667 nm fluorescence, primary screen (AID 1139). The following applies: fluorescence 635/667, higher = more signal.
In experiment [8] the test system is wheat germ agglutinin (Triticum aestivum), Alexa647-labelled. Nature of the experiment: Alexa647-WGA lectin binding to printed small molecules – biochemical, small-molecule microarray, 635/667 nm fluorescence, artefact control for SMM control-protein annotation, profiling panel (AID 1140).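 Further: score merges 667 nm feature emission with signal to noise over triplicate slides.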 The following applies: WGA-A647 binding, 635 nm fluorescence, higher = more signal.

Experiment [9] has as its target Luciferin 4-monooxygenase (Photinus pyralis) (UniProt P08659). Nature of the experiment: inhibition of purified Photinus pyralis luciferase – biochemical, luminescence, purified enzyme, 2006 set, primary screen (AID 1141).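 Further: cell-free assay with purified firefly luciferase at 100 ng per well in PBS; test concentration not given here.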 The following applies: purified firefly luciferase, SteadyGlo luminescence, 30 min; higher = more signal, called active from +8 up or from −8 down.

Experiment [10] deals with Wnt5a (protein binding on small-molecule microarray). Briefly: small molecules binding Wnt5a protein – biophysical, small-molecule microarray, 635/667 nm fluorescence, primary screen (AID 1142).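 Further: fluorescence read at 667 nm with signal to noise per printed feature.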 The following applies: 635 nm fluorescence, higher = more signal.
The nature of experiment [11]: ATP-based viability of Huh7 replicon cells – cell-based, CellTiter-Glo luminescence, basal, 48 h, cytotoxicity control for HCV replication inhibitor project, primary screen (AID 1143).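 Further: Huh7 hepatoma cells carrying a hepatitis C replication reporter with no stimulus; test concentration not given here.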 Particulars: higher = more signal, called active from +8 up or from −8 down. On the technique in general: Replicon systems follow genome replication, usually without infectious particles.

The nature of experiment [12]: Pseudomonas biofilm growth suppression – PAO1 strain, BacTiter-Glo luminescence, LB-PBS, primary screen (AID 1144). Particulars: P. aeruginosa PAO1 biofilm, 12 h, higher = more signal.
Experiment [13] is described as follows: basal CRE-LacZ reporter activity in PC12 – cell-based, unstimulated, primary screen (AID 1145). Particulars: no forskolin, luminescence, 4.5 h, higher = more signal, called active from +8 up or from −8 down.
Experiment [14] is described as follows: forskolin-driven CRE-LacZ activity in PC12 – cell-based, CRE-LacZ reporter, forskolin-stimulated, primary screen (AID 1146).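 Further: PC12 cells with 6xCRE LacZ reporter stimulated by forskolin 10 µM; beta-galactosidase reporter signal reflecting CREB driven transcription.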 Particulars: luminescence, 4.5 h, higher = more signal, called active from +8 up or from −8 down.
Experiment [15] addresses Streptavidin (Streptomyces avidinii) (UniProt P22629). Briefly: compounds binding control protein streptavidin – biophysical, small-molecule microarray, 635/667 nm fluorescence, artefact control for SMM compound annotation, primary screen (AID 1147).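 Further: signal reflects streptavidin binding to arrayed compounds as a control protein.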 The following applies: higher = more signal.
Experiment [16] can be described thus: probe aInhba binding on compound microarray – biochemical, small-molecule microarray, 635/667 nm fluorescence, primary screen (AID 1148).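 Further: score merges 667nm spot fluorescence with signal-to-noise for antibody binding to printed compounds.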 The following applies: higher = more signal.
For experiment [17], the target named is Torsin-1A (Homo sapiens) (UniProt O14656). Nature of the experiment: TOR1A wild-type binding on microarray – cell lysate, small-molecule microarray, lysate, 635/667 nm, primary screen (AID 1149). The following applies: COS7 hTOR1A-WT lysate, 635 nm fluorescence, higher = more signal.
Chain of Torsin-1A (Homo sapiens) (O14656 whole entry, looked up): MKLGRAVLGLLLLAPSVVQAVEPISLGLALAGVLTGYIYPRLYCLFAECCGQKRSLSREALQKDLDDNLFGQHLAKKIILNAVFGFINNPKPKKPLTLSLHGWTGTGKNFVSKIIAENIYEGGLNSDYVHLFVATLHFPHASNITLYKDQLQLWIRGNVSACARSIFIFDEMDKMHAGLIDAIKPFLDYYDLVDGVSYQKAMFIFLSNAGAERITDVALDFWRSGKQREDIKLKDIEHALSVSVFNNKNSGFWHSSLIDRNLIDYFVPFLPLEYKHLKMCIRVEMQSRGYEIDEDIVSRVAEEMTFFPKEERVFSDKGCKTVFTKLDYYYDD
Experiment [18] shares this target. Nature of the experiment: torsin A mutant lysate binding on microarrays – cell lysate, small-molecule microarray, COS7 lysate, 635/667 nm fluorescence, primary screen (AID 1150).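 Further: score pools 667 nm emission and signal to noise measuring lysate protein binding.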 The following applies: COS7 hTOR1A mutant lysate, 635 nm fluorescence, higher = more signal.
In experiment [19] the test system is Sonic hedgehog protein (Shh). Nature of the experiment: Sonic hedgehog microarray binding compounds – biochemical, small-molecule microarray, 635/667 nm fluorescence, primary screen (AID 1151).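 Further: Shh protein binding to compounds spotted on small-molecule microarray slides; score combines spot fluorescence intensity with signal-to-noise across triplicate slides.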 The following applies: 635 nm fluorescence, higher = more signal.

Chain of Luciferin 4-monooxygenase (Photinus pyralis) (P08659 whole entry, looked up): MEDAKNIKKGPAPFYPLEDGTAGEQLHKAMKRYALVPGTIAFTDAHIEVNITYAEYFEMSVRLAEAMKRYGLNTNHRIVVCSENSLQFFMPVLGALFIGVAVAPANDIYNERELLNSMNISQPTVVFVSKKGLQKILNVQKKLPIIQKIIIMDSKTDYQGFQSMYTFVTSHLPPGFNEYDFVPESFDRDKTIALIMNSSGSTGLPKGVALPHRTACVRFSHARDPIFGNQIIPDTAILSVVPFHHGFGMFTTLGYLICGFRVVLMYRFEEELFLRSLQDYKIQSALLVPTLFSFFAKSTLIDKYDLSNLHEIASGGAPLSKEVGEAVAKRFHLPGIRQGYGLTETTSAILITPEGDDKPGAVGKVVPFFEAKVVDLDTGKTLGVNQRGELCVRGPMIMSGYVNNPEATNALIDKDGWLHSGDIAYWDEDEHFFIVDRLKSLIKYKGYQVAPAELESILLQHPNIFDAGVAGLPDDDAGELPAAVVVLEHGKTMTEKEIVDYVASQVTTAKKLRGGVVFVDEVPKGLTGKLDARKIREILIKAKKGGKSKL
Chain of Fibroblast growth factor 2 (Homo sapiens) (P09038 whole entry, looked up): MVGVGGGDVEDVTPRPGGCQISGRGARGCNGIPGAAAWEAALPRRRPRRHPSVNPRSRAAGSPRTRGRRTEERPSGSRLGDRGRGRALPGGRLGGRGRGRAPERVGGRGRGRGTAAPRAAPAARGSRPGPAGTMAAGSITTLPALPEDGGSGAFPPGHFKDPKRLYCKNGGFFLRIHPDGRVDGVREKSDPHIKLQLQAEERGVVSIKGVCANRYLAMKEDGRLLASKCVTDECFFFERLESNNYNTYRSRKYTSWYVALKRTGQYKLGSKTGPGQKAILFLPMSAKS
Chain of Streptavidin (Streptomyces avidinii) (P22629 whole entry, looked up): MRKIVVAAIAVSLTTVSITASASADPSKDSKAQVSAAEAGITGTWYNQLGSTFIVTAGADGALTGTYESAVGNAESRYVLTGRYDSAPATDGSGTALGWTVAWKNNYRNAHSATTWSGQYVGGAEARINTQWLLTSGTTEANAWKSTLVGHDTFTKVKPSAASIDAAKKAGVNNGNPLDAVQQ
Chain of Follistatin (Homo sapiens) (P19883 whole entry, looked up): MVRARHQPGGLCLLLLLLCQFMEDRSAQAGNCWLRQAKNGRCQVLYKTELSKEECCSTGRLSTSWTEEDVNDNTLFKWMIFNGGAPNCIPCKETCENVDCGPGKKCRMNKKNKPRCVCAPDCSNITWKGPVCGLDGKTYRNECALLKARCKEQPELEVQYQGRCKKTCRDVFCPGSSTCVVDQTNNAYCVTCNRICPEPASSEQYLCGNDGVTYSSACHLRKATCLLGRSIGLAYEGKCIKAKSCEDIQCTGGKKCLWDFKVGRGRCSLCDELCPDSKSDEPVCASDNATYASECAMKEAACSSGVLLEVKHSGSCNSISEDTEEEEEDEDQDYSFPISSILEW

In the case of `C=CCN(C(=O)C1N(CCCCCCO)C(=O)C2C(C(=O)O)C3C=CC21O3)C(C)(C)C` (stereo not given), the composite z-score is -1 and 0.0369 in [1]; -1.24 and -0.385 in experiment [2]; -0.837 and -0.881 in experiment [3]; -4.96 and -2.32 in [4]; -1.88 and -2.11 in experiment [5]; -1.42 and -1.7 in [6]. Also, the composite z-score was -2.49 and -1.84 with Lefty1; -0.75 and -0.561 in experiment [8]; -1.54 and -1.09 in experiment [10]; -1.47 and -1.01 in [15]; -0.251 and -0.278 in experiment [16]; -3.52 and -3.83 with Torsin-1A (Homo sapiens) [17]. Moreover, the composite z-score is -3.07 and -2.82 with Torsin-1A (Homo sapiens) [18]; -1.68 and -1.49 in experiment [19]. The z-score was 0.219 and 0.389 in experiment [7]; -1.04 (inactive) and -0.426 (inactive) in [9]; 0.317 (inactive) and 0.148 (inactive) in experiment [11]; 1.99 (inactive) and 1.42 (inactive) in experiment [12]; 0.992 (inactive) and -0.216 (inactive) in experiment [13]; 0.129 (inactive) and 0.453 (inactive) in experiment [14].
Take `O=C1[C@H]2[C@H]3[C@H](O)[C@H](O)CC(=NOCc4ccccc4)[C@H]3CC[C@H]2C(=O)N1Cc1ccccc1`: the composite z-score in experiment [1] is 0.17; in experiment [2], -0.137; in [3], -0.0933; in [4], -0.908; in experiment [5], 0.659; in [6] it was 0.327. For the same compound, the composite z-score was 0.374 in the experiment on Lefty1; 0.0116 in experiment [8]; 0.0003 in experiment [10]; 0.725 in [15]; -0.257 in [16]; 0.119 with Torsin-1A (Homo sapiens) [17]. For the same compound, the composite z-score was 0.358 in the experiment with Torsin-1A (Homo sapiens) [18] and 0.659 in [19]. In addition, the z-score was -0.901 in experiment [7]; 0.983 (inactive) in experiment [9]; -5.42 (inactive) in experiment [11]; -0.788 (inactive) in [12]; 0.796 (inactive) in experiment [13]; 0.888 (inactive) in experiment [14].
On to `C=CCN(Cc1ccccc1)C(=O)C1N(C(C)(C)CO)C(=O)C2C(C(=O)O)C3C=CC21O3` (stereo not given), for which the composite z-score was -1.67 and -0.97 in experiment [1]; -1.24 and -0.825 in experiment [2]; -0.571 and -1.31 in experiment [3]; -2.5 and -2.76 in experiment [4]; -2.21 and -1.21 in experiment [5]; -1.48 and -2.77 in [6]. The composite z-score in the experiment with Lefty1 is -2.57 and -1.65; in experiment [8], -1.76 and -0.466; in experiment [10], -0.578 and -0.945; in experiment [15] it was -1.56 and -1.49; in experiment [16] it was -0.231 and -0.213; in the experiment with Torsin-1A (Homo sapiens) [17] it was -0.396 and -3.85. Moreover, the composite z-score with Torsin-1A (Homo sapiens) [18] was -1.19 and -2.15; in [19] it was -1.17 and -1.73. Further, the z-score in [7] was -0.188 and -0.414; in [9] it was 0.519 (inactive) and 1.45 (inactive); in experiment [11] it was 0.283 (inactive) and 0.582 (inactive); in experiment [12], 1.51 (inactive) and -1.52 (inactive); in experiment [13], -0.224 (inactive) and -1.57 (inactive); in experiment [14], -0.141 (inactive) and -0.418 (inactive).
In the case of `CC(C)[Si]1(C(C)C)OCc2cc(C3CC3)nc(CCc3ccccc3)c21`, the composite z-score in experiment [1] was -0.363 and -0.0162; in experiment [2] it was -0.868 and 0.316; in experiment [3], -0.177 and -0.249; in [4], -0.582 and 0.111; in [5] it was 0.0259 and 0.303; in experiment [6], -0.329 and 0.0149. The composite z-score with Lefty1 was -0.237 and 0.22; in [8] it was -0.269 and 0.0131; in experiment [10], -0.106 and 0.243; in experiment [15] it was 0.0746 and 0.209; in [16], -0.0986 and -0.205; with Torsin-1A (Homo sapiens) [17], -0.483 and 0.207. The composite z-score is -1.29 and 0.401 with Torsin-1A (Homo sapiens) [18]; -0.447 and 0.221 in [19]. In addition, the z-score in [7] is -0.323 and -1.45; in experiment [9] it was -0.324 (inactive) and 0.744 (inactive); in [11], 0.412 (inactive) and -0.432 (inactive); in [12], -0.37 (inactive) and 0.125 (inactive); in [13] it was 0.0035 (inactive) and 0.148 (inactive); in experiment [14], -0.271 (inactive) and -0.0043 (inactive).
